Data: PubChem BioAssay AID720517 (National Center for Advancing Translational Sciences (NCATS), 2013)
Records with an inconclusive call do not appear. A call without a number means that no potency is given here. Calls of active or inactive are those of the source. Calls come from the whole dose curve; as a rule, active = well fitted activation curve with a large enough effect; inconclusive = small, poorly fitted or top-dose-only effect; inactive = flat fitted curve, though single readings scatter.

assay: qHTS for Inhibitors of Cell Surface uPA Generation: FP59 Counterscreen for Cherry-picked Compounds; details: FP59 anthrax toxin cytotoxicity counterscreen, cells; series mostly up to 115 µM

Row | SMILES | Potency
1 | COc1ccc(N2CCN(C3CCN(S(=O)(=O)c4ccc(F)cc4)CC3)CC2)cc1 | inactive
2 | COc1ccc(-c2cc3nc(-c4ccccc4)cc(N4CCCC(O)C4)n3n2)cc1 (centres undefined) | inactive
3 | Cc1cc(SCc2ccc(Cl)cc2)nc(=O)[nH]1 | inactive
4 | CCOC(=O)C1(CCOc2ccccc2)CCN(Cc2ccc(O)c(OC)c2)CC1 | inactive
5 | CC(=O)Nc1ccc(OS(=O)(=O)c2c(C)cc(C)cc2C)cc1 | inactive
6 | COc1cccc(NC(=O)CSc2nc3ncc(Br)cc3[nH]2)c1 | inactive
7 | COc1ccc(OC)c(NC(=O)C2CCCN2C(=O)C2CCC(C)CC2)c1 (centres undefined) | inactive
8 | CSc1nc(N)nc2c1ncn2CC(=O)NCC1CCCO1 (centres undefined) | inactive
9 | Cc1ccc(NS(=O)(=O)c2c(C)nc3sccn3c2=O)c(C)c1 | inactive
10 | CCN(c1ccc(OC)cc1)S(=O)(=O)c1ccc2c(c1)NC(=O)CS2 | inactive
11 | CCC(C)Sc1nnc(NS(=O)(=O)Cc2ccccc2)s1 (centres undefined) | inactive
12 | Cc1ccc(C2=NS(=O)(=O)N(C)C(C(=O)NC3CCCC3)=C2)cc1 | inactive
13 | CC1Cc2nc(SCC(=O)N3CCCC3)n(C)c(=O)c2S1 (centres undefined) | inactive
14 | CN(Cc1ccc(C(C)(C)C)cc1)C(=O)Cc1ccc(S(=O)(=O)N2CCOCC2)s1 | inactive
15 | O=C(Nn1cnnc1)c1ccc(Cl)cc1 | inactive
16 | Cc1ccc(-n2nc3c(c2NC(=O)c2ccc4c(c2)OCO4)CS(=O)C3)c(C)c1 (centres undefined) | inactive
17 | Cc1cc(C)nc(N2N=C(C(F)(F)F)CC2=O)n1 | inactive
18 | CCOc1ccc(NS(=O)(=O)c2ccc(C(=O)N3CCC3)cc2)cc1 | inactive
19 | Cc1cc(COc2ccccc2)oc1C(=O)O | inactive
20 | Cc1ccc2oc(C(=O)N(Cc3ccc(N(C)C)cc3)C3CCS(=O)(=O)C3)c(C)c2c1 (centres undefined) | inactive

Row | SMILES | Potency
21 | CCOC(=O)CN1C(=O)N[C@@H](c2ccccc2)C(C(C)=O)=C1C | inactive
22 | Cc1cnc(CNC(=O)C2CCC(=O)N(CCc3cccc(F)c3)C2)[nH]1 (centres undefined) | inactive
23 | Cc1cccc(C(=O)Nc2cc(=O)n(C)c(=O)n2C)c1 | inactive
24 | O=C(Nc1ccc(Cl)cc1)Nc1nnc(-c2ccncc2)s1 | inactive
25 | CCCCNC(=O)c1cc2c(-c3ccc(Cl)cc3)nn(C)c2s1 | inactive
26 | Cc1noc(C)c1COc1ccc(C(=O)O)cc1 | inactive
27 | O=C(CCS(=O)(=O)c1ccc2c(c1)NC(=O)CS2)NCc1cccs1 | inactive
28 | CCCCN(CC(=O)NCc1ccc(F)cc1)C(=O)c1ccco1 | inactive
29 | O=C(NC(=S)Nc1c(F)cc(F)cc1Br)c1ccc2c(c1)OCCO2 | inactive
30 | O=C(NCCCN1CCCC1=O)c1cccc(Oc2ccccc2)c1 | inactive
31 | N#Cc1ccccc1Sc1ccccc1C(=O)Nc1ccc(Br)cc1 | inactive
32 | Cc1ccc(N2C(=O)c3ccccc3C2(O)c2ccccc2)cc1 (centres undefined) | inactive
33 | O=C(O)CNC(=S)N(Cc1ccccc1)Cc1cccnc1 | inactive
34 | Cc1ccc2sc(NNC(=O)c3ccc4c(c3)OCCO4)nc2c1C | inactive
35 | CCN(CC(=O)Nc1c(F)cccc1F)C(=O)c1ccc(-c2ccc(C(C)=O)cc2)o1 | inactive
36 | COc1ccc(C(C)=O)cc1CSC(=N)N | inactive
37 | Cc1cc(/C=N/NC(=O)c2ccccc2F)c(C)n1-c1ccccc1 | inactive
38 | Cc1cc(C)n(CCCNC(=O)c2ccc(C)o2)n1 | inactive
39 | C[C@]12CCC(O)CC1CCC1C2CC[C@]2(C)C(c3cc(C(F)(F)F)n[nH]3)CCC12 (some centres undefined) | inactive
